In PubChem BioAssay AID743130 (Broad Institute, 2013):
“And” between values parts separate entries of the source, which are not always exact repeats. Equal values may be shown once. The source made the active and inactive calls.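 The calls were made as follows: active = fitted curve rises past 20% activation at a concentration no higher than the top valid tested dose; inactive = activity opposite to the expected signal increase, and the rest.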

assay: Rlm1 cell wall stress reporter activators, dose response, S. cerevisiae reporter strain, C. neoformans project, dry powder (AID 743130); conditions: S. cerevisiae Rlm1-lacZ reporter, luminescence, 4 h, hits give high values; at 35 µM unless noted

Maximal activation, inactive:
CCOC(=O)c1c(-c2ccc(OC)cc2)csc1NC(=O)CN(C)CC(=O)N(C)C -2.31% [at 4.2 µM]
COC(=O)C1=C(C)N(Cc2ccc(F)cc2)C(=S)NC1c1cccc(F)c1 (centres undefined) 3.69%
COC(=O)C1=C(C)N(Cc2ccccc2)C(=S)NC1c1ccc(Br)cc1 (centres undefined) 6.99% [at 8 µM]
CCOC(=O)c1c(-c2ccc(-c3ccccc3)cc2)csc1NC(=O)CNCCN(C)C -12.6%
Cc1ccc(C(C)C)c(OCCn2c(=S)[nH]c3ccccc32)c1 -8.35% [at 0.5 µM]
S=c1[nH]c2cccc(Cl)c2n1CCOc1ccccc1 -2.44%
Cc1ccc2c(c1)[nH]c(=S)n2CCOc1ccccc1 1.98%
CCOC(=O)c1c(-c2ccc(C(C)(C)C)cc2)csc1NC(=O)CN1CCN(CC)CC1 2.55% [at 8 µM]
Cc1ccc(OCCn2c(C)nc3ccccc32)cc1 1.77%
Cc1cccc(OCCn2c(=S)[nH]c3cc(C(F)(F)F)ccc32)c1 -9% [at 16 µM]
CCOc1ccc(OCCn2c(=S)[nH]c3ccccc32)cc1 -9.4% [at 0.26 µM]
Cc1ccc(OCCn2cnc3ccccc32)cc1 -5.3% [at 4.2 µM]
Cc1ccc(OCCn2c(=S)[nH]c3ccccc32)cc1 -4.62%
CCOC(=O)c1c(NC(=O)CN2CCN(C)CC2)sc(C)c1-c1ccc(C)cc1 5.75%
c1ccc(OCCn2cnc3ccccc32)cc1 -5.78% [at 1 µM]
CCOC(=O)c1c(-c2ccc(F)cc2)csc1NC(=O)CN1CCN(C)CC1 8.68% [at 16 µM]
Fc1cccc2c1[nH]c(=S)n2CCOc1ccccc1 -3.67% [at 8 µM]
COC(=O)C1=C(C)N(Cc2ccc(Cl)cc2)C(=S)NC1c1ccc(Br)cc1 (centres undefined) 9% [at 2.1 µM]
COC(=O)C1=C(C)N(Cc2ccc(Br)cc2)C(=S)NC1c1ccc(OC)cc1 (centres undefined) 5.5% [at 0.26 µM]
O=c1[nH]c2ccccc2n1CCOc1ccccc1 6.24% [at 2.1 µM] and 3.18% [at 2.1 µM]
Cc1ccccc1OCCn1c(=S)[nH]c2ccccc21 -3.77% [at 1 µM]
CCOC(=O)c1c(-c2ccc(F)cc2)csc1NC(=O)CN1CCN(CC)CC1 7.91% [at 1 µM]
Cc1ccc(OCCn2c(SCCO)nc3ccccc32)c(C(C)C)c1 -2.9% [at 2.1 µM]
Fc1ccccc1OCCn1c(=S)[nH]c2ccccc21 -3.96%
COC(=O)C1=C(C)N(Cc2ccc(Br)cc2)C(=S)NC1c1ccc(F)cc1 (centres undefined) 9.62% [at 16 µM]
CCOC(=O)c1c(-c2ccc(C(C)(C)C)cc2)csc1NC(=O)CN1CCN(C)CC1 6.67% [at 16 µM]
S=c1[nH]c2ccccc2n1CCOc1ccccc1 3.85% [at 4.2 µM]
CCOC(=O)c1c(NC(=O)CNCCN(C)C)sc(C)c1-c1ccccc1 -3% [at 2.1 µM]
S=c1[nH]c2ccccc2n1CCOc1ccc(Cl)cc1 3.89% [at 8 µM]
